These results are taken from PubChem BioAssay (NCI).

About 83,000 compounds went through this panel and 20% of them were active in at least one assay; those are over-represented in the sample as a whole.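 Note: values are percent growth. 100 is the growth of untreated cells, values between 100 and 0 indicate rising inhibition; between -100 and 0 indicates cell death.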 A number with no mark means an inactive call. Activity calls are given as the source filed them. How the source made its calls: active means growth percent below 10; inactive means the rest.

Among the test systems are T-47D breast; BT-549 breast; MDA-MB-435 melanoma; SW-620 colon; MCF7 breast; HCT-116 colon; HCC-2998 colon; KM12 colon.
What all share (assay): NCI-60 one-dose screen, 48 h (100 = growth as untreated, 0 = no growth, -100 = all killed)
Holding throughout (conditions): 10 µM unless noted

`O=C(Nc1ccc(Nc2ccncc2)cc1)c1ccc(C(=O)Nc2ccc(Nc3ccncc3)cc2)cc1`: the growth was 33.8% in the assay on T-47D breast; 123% with BT-549 breast; 48.8% with MDA-MB-435 melanoma; 42.2% in the assay on SW-620 colon; 26.8% in the assay on MCF7 breast; 32.7% with HCT-116 colon. Besides, the growth in the assay on HCC-2998 colon is 87%; with KM12 colon it was 47.4%.

For `Nc1n[nH]c(-c2cc(Cl)ccc2O)c1-c1ccccc1`, the growth in the assay with T-47D breast is 85.3%; in the assay with BT-549 breast it was 112%; in the assay with MDA-MB-435 melanoma, 93.6%; in the assay on SW-620 colon, 102%; with MCF7 breast it was 92.7%; in the assay with HCT-116 colon, 85.1%. In addition, the growth with HCC-2998 colon was 86.5%; in the assay with KM12 colon, 64.2%.

For the compound `COC(=O)[C@]12CC[C@@H](C)[C@H](C)[C@@H]1C1=CC[C@@H]3[C@@]4(C)C(C=O)=C[C@@](C)(COC(C)=O)C4=CC[C@@]3(C)[C@]1(C)CC2`, the growth was -5.34% (active) in the assay with T-47D breast; -16% (active) in the assay on BT-549 breast; -0.255% (active) in the assay with MDA-MB-435 melanoma; -43.8% (active) in the assay on SW-620 colon; 5.08% (active) with MCF7 breast; -67.5% (active) in the assay with HCT-116 colon. Besides, the growth is -14.6% (active) in the assay on HCC-2998 colon and 2.7% (active) in the assay with KM12 colon.

Regarding `CC(CCc1ccc(Cl)c(Cl)c1)NCc1ccc(C(C)(C)C)cc1` (stereo not given), the growth was 67.7% with T-47D breast; 68.9% in the assay on BT-549 breast; 93.1% in the assay with MDA-MB-435 melanoma; 80.2% with SW-620 colon; 80.8% in the assay on MCF7 breast; 79.1% in the assay with HCT-116 colon. The results for the growth in the assay with HCC-2998 colon and in the assay with KM12 colon were -18.4% (active) and 89.2%, respectively.

Take `Cc1ccc2nc3ccccc3c(NCc3ccccc3)c2c1`: the growth with T-47D breast is 63.6%; with BT-549 breast, 69%; in the assay on MDA-MB-435 melanoma, 58.2%; in the assay with SW-620 colon it was 24.3%; in the assay with MCF7 breast, 11.2%; in the assay on HCT-116 colon it was 9.4% (active). The values for the growth in the assay on HCC-2998 colon and with KM12 colon were -21.4% (active) and 56.3%, respectively.

Regarding `Cc1c(C(=O)N[C@@H](Cc2ccccc2)C(=O)C(=O)NCCc2ccccc2)[nH]c2ccccc2c1=O`, the growth in the assay with T-47D breast is 101%; in the assay with BT-549 breast, 124%; with MDA-MB-435 melanoma, 101%; in the assay with SW-620 colon, 105%; in the assay with MCF7 breast, 92.3%; in the assay on HCT-116 colon it was 106%. Also, the growth in the assay with HCC-2998 colon was 100%; in the assay with KM12 colon it was 103%.

For `N#Cc1c(N)nc(NCCO)nc1-c1ccc(F)cc1`, the growth in the assay on T-47D breast is 79.7%; with BT-549 breast it was 98.6%; in the assay with MDA-MB-435 melanoma it was 104%; with SW-620 colon, 99.8%; in the assay on MCF7 breast it was 97.3%; in the assay on HCT-116 colon, 93.7%. The growth is 105% in the assay with HCC-2998 colon and 103% in the assay on KM12 colon.

With `Oc1c(CN2CCCC2)cc(COCc2ccc(Br)cc2)c2cccnc12`, the growth in the assay with T-47D breast was -7.63% (active); in the assay on BT-549 breast it was 14.9%; with MDA-MB-435 melanoma it was 24.1%; with SW-620 colon, 5.64% (active); in the assay with MCF7 breast, 11.7%; with HCT-116 colon, 1.8% (active). For the same compound, the growth is 21.5% in the assay on HCC-2998 colon and 20.6% in the assay on KM12 colon.

Consider `Cc1ccc(/C=C/c2c(C(=O)/C=C/c3ccc(Cl)cc3)c(C)nc3ccccc23)cc1`, for which the growth with T-47D breast is 1.89% (active); in the assay with BT-549 breast, -10.4% (active); with MDA-MB-435 melanoma, -47.5% (active); in the assay with SW-620 colon it was -33.1% (active); in the assay with MCF7 breast, 12.8%; in the assay with HCT-116 colon, -59.6% (active). Also, the results for the growth in the assay with HCC-2998 colon and with KM12 colon were -82.1% (active) and -24.9% (active), respectively.

On to `COc1ccc(OC)c2c1[nH]c(=O)c1c3ncccc3cn21`, for which the growth in the assay with T-47D breast is 39%; in the assay with BT-549 breast, 86.6%; with MDA-MB-435 melanoma, 28.6%; in the assay with SW-620 colon it was 15.2%; in the assay on MCF7 breast, 8.95% (active); in the assay with HCT-116 colon, 21.7%. The growth was 36.1% in the assay on HCC-2998 colon and 32.5% with KM12 colon.

Take `COc1ccc(NC(=O)CSc2nc(C)c(C(C)=O)n2-c2ccc(Cl)cc2)cc1`: the growth in the assay with T-47D breast was 80.5%; in the assay on BT-549 breast, 80.4%; in the assay on MDA-MB-435 melanoma, 89%; in the assay on SW-620 colon, 96.1%; in the assay with MCF7 breast it was 92.9%; with HCT-116 colon, 81.3%. For the same compound, the growth with HCC-2998 colon is 90.3%; in the assay on KM12 colon it was 95.5%.

Take `O=C(COc1ccc(/C=C2\Oc3ccccc3C2=O)cc1)c1ccc(Cl)cc1`: the growth in the assay with T-47D breast is 98.5%; in the assay on BT-549 breast, 121%; in the assay with MDA-MB-435 melanoma, 90.7%; in the assay on SW-620 colon it was 115%; with MCF7 breast, 95.3%; in the assay on HCT-116 colon it was 88.5%. The growth with HCC-2998 colon is 97.4%; in the assay on KM12 colon, 98.5%.

On to `Cn1c(I)c(C#C[Si](C)(C)C)c(=O)n(C(=O)c2ccccc2)c1=O`, for which the growth in the assay with T-47D breast is 17.8%; in the assay with BT-549 breast, 42.8%; with MDA-MB-435 melanoma, 53.9%; in the assay with SW-620 colon, -83.4% (active); in the assay on MCF7 breast, -18.9% (active); in the assay with HCT-116 colon, -61.6% (active). Further, the figures for the growth in the assay with HCC-2998 colon and in the assay with KM12 colon were 0.121% (active) and 57.3%, respectively.

On to `CCc1c2c(nc3ccc(OC(=O)OCc4ccc(B5OC(C)(C)C(C)(C)O5)cc4)cc13)-c1cc3c(c(=O)n1C2)COC(=O)[C@]3(O)CC`, for which the growth in the assay on T-47D breast is 7.4% (active); with BT-549 breast, 13.2%; with MDA-MB-435 melanoma, -28.3% (active); with SW-620 colon it was 5.3% (active); with MCF7 breast it was 2.63% (active); in the assay with HCT-116 colon it was 14.5%. The growth in the assay on HCC-2998 colon is 2.03% (active); in the assay on KM12 colon, 0.859% (active).

As to `NCCCNc1nc2ccccc2c2c(=O)c3cccc(Cl)c3sc12`, the growth with T-47D breast was 35.3%; with BT-549 breast it was 76.6%; with MDA-MB-435 melanoma, -43.3% (active); in the assay with SW-620 colon, -79.4% (active); in the assay on MCF7 breast, -86.6% (active); in the assay on HCT-116 colon it was -92% (active). The growth is -94.1% (active) in the assay with HCC-2998 colon and -72.6% (active) in the assay with KM12 colon.
